In PubChem BioAssay (NCI):
The panel holds about 79,000 compounds, 15% with a hit somewhere; the sample as a whole holds those more often. No stated cut-off is given here; in the data, active means growth inhibition above about 70%; inactive means the rest.

Assays:
[1] = NCI Yeast Anticancer Drug Screen. Data for the rad50 strain (AID 155);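 further: 0% = growth of vehicle-only cultures of the same strain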; details: S. cerevisiae rad50 strain growth inhibition; at 50.0 µM; stronger effect = higher value
In short: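 Compounds were tested on a yeast strain with an engineered DNA damage repair alteration; the reported value is growth inhibition normalised to vehicle treatment.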

[2] = NCI Yeast Anticancer Drug Screen. Data for the mec2-1 strain (AID 157); details: S. cerevisiae mec2-1 strain, at 50.0 µM, stronger effect = higher value
In short: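 Yeast mec2-1 mutant treated with compound. Readout: growth inhibition vs vehicle controls.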

[3] = NCI Yeast Anticancer Drug Screen. Data for the sgs1 mgt1 strain (AID 161);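 further: 0% = growth of cultures given vehicle only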; details: S. cerevisiae sgs1 mgt1 strain, at 50.0 µM, stronger effect = higher value
In short: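 Read-out: growth inhibition vs vehicle controls. Cells: mutant yeast strain deficient in DNA damage repair.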

[4] = NCI Yeast Anticancer Drug Screen. Data for the cln2 rad14 strain (AID 165);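 further: 0% = growth equal to vehicle treated cultures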; details: S. cerevisiae cln2 rad14 strain, at 50.0 µM, stronger effect = higher value
In short: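 cln2 rad14 yeast strain; compound exposure; growth inhibition read vs vehicle controls.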

[5] = NCI Yeast Anticancer Drug Screen. Data for the bub3 strain (AID 167); details: S. cerevisiae bub3 mutant strain, at 50.0 µM, stronger effect = higher value
In short: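 Growth of a checkpoint-deficient yeast mutant is measured after compound exposure. Values represent inhibition relative to vehicle.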

[6] = NCI Yeast Anticancer Drug Screen. Data for the mlh1 rad18 strain (AID 175); details: S. cerevisiae mlh1 rad18 strain growth inhibition; at 50.0 µM; stronger effect = higher value
In short: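 Yeast w/ defined DNA-repair lesions; compound exposure; growth vs vehicle controls → % inhibition.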

Measured: growth inhibition

CN(C)c1ccc(/C=C/[N+](=O)[O-])cc1
inactive: [1] -3% | [2] -17.4% | [3] 12.4% | [4] -15.7% | [5] 0.6% | [6] -3.25%

COP(=O)(OC)OC1C(=O)NC(=O)NC1=O
inactive: [1] 12.3% | [2] 0.25% | [3] -4.15% | [4] 14.2% | [5] 7.2% | [6] 17.9%

CCOC(=O)CC1=N/C(=N/C(=N)N[N+](=O)[O-])SC1
inactive: [1] 7.45% | [2] -5.3% | [3] 10.4% | [4] 7.6% | [5] 15.3% | [6] 16%

CCOC(=O)C1=C(C)N2CCCOC2(C)C(C(=O)OC)C1c1cccc([N+](=O)[O-])c1 (stereo not given)
inactive: [1] 38% | [2] 10.8% | [3] -6.5% | [4] 18.5% | [5] -34.6% | [6] 27.8%

CC1=CC2OC3CC(OC(=O)/C=C/C=C/C(OCCC4=CC(=O)OC4)C(C)O)C(C)(C2(CO)CC1)C31CO1 (stereo not given)
inactive: [1] 31.8% | [2] -0.7% | [3] 11.6% | [4] 25.2% | [5] 8.5% | [6] -2.2%

OCC1C(/C=C/c2ccoc2)ON2CCCC12 (stereo not given)
inactive: [1] -16.6% | [2] -0.5% | [3] -8.05% | [4] 26.6% | [5] 18.1% | [6] -27.6%

C/C(=N\N(C)C)C(CN1CCCCC1)C(c1ccccc1)c1c(O)c2ccccc2oc1=O (stereo not given)
inactive: [1] -1.35% | [2] -30.2% | [3] -6.15% | [4] 4.8% | [5] 30.1% | [6] -9%

COP(=O)(CC(=O)CCCCC1OCCO1)OC
inactive: [1] 2.25% | [2] 0% | [3] 1.3% | [4] -22.8% | [5] -5.3% | [6] -4.85%

NC(Cc1cc([N+](=O)[O-])ccc1CN(CCCl)CCCl)C(=O)O (stereo not given)
inactive: [1] 41.5% | [2] 29.8% | [3] 42% | [4] 19.5% | [5] 40.1% | [6] 39.6%

CCC1(C(C)c2ccccc2)C(=O)NC(=O)NC1=O (stereo not given)
inactive: [1] 0% | [2] 6.1% | [3] 1.8% | [4] 46.1% | [5] 16.6% | [6] -3.55%

OC(CN(C1CCCCC1)C1CCCCC1)c1ccc(Cl)c(Cl)c1 (stereo not given)
inactive: [1] -3.1% | [2] -30.9% | [3] -14.4% | [4] -36% | [5] 35.4% | [6] -28.2%

COC(=O)C(N)Cc1ccc(OC)c(N(CCCl)CCCl)c1 (stereo not given)
inactive: [1] 17% | [2] -0.6% | [3] -11.2% | [4] 2.8% | [5] 3% | [6] 6.55%

C[CH2][Sn]1([CH2]C)[O]OC(c2ccccc2)[O]1 (stereo not given)
inactive: [1] 6.25% | [2] 2.75% | [3] 18.7% | [4] -3.65% | [5] 14.1% | [6] 20.3%

Cc1ccccc1[N+](=O)[O-]
inactive: [1] 19.1% | [2] 13.6% | [3] 2.5% | [4] 9.45% | [5] -10.1% | [6] -3.3%

CCN(CCCl)c1cc(C(=O)NCCCN(C)CCCNC(=O)c2cc(N(CC)CCCl)c([N+](=O)[O-])cc2[N+](=O)[O-])c([N+](=O)[O-])cc1[N+](=O)[O-]
inactive: [1] -4.75% | [2] -2.9% | [3] -17% | [4] -4.05% | [5] -2.2% | [6] -9%

CN(C)C(=O)CCl
inactive: [1] 1.85% | [2] 6.15% | [3] 20.6% | [4] 9.9% | [5] -5.55% | [6] 7.25%

O=C(CCl)NC1CCCCC1
inactive: [1] 9.7% | [2] -8.45% | [3] 7.15% | [4] -4.25% | [5] 10.9% | [6] -6.45%

O=[N+]([O-])O.[Tl]
inactive: [1] -5.5% | [2] -23.2% | [3] -16.8% | [4] 6.8% | [5] -19.4% | [6] -18.4%

COc1ccc2c3c1O[C@H]1C(Br)C=C[C@H]4[C@@H](C2)N(C)CC[C@]314 (stereo not given in full)
inactive: [1] -11.8% | [2] -15.8% | [3] 7.15% | [4] -22.6% | [5] 29.2% | [6] 8.35%

c1ccc(CC[n+]2cccc3ccccc32)cc1
inactive: [1] -3.8% | [2] 11.2% | [3] 3.95% | [4] -26.3% | [5] -8.1% | [6] -6.85%
